This note sets out measurements from PubChem BioAssay (Tox21).

Records with an inconclusive call do not appear. Values without a mark were called inactive. Calls come from the whole dose curve; as a rule, active = well fitted cell-killing curve with a large enough effect in the repeat runs; inconclusive = weak or mixed curves; inactive = flat fitted curve, though single readings scatter.
% is set by controls: 0 for no effect and ±100 for the full control effect.

The test can be described thus: qHTS assay to identify small molecule antagonists of the estrogen related receptor (ERR) signaling pathway from Tox21 library - cell viability counter screen (AID 1224834). Note: nearly all actives have a fitted effect of over 30% in size. To be noted: ERR reporter cells viability, CellTiter-Fluor, 17.5 h; series mostly up to 92.4 µM; viability change, negative = cytotoxic: at the top concentration. The source says:
National Center for Advancing Translational Sciences [NCATS]
NIH Chemical Genomics Center [NCGC]
U.S. Environmental Protection Agency [EPA]
National Institutes of Environmental Health Sciences [NIEHS]
National Toxicology Program [NTP]
U.S. Food and Drug Administration [FDA]
Estrogen related receptors (ERRs), the first orphan nuclear receptors discovered, play an important role in the control of cellular energy metabolism. ERRs are required for high-energy production in response to the environmental challenges. ERR-alpha was also identified as an adverse marker for breast cancer progression; ERR-alpha-positive tumors have a poor prognosis. To screen and to identify environmental compounds that perturb the ERR signaling pathways could provide valuable information for potential therapeutic or preventive measures in the treatment of metabolic disease. To differentiate true ERR antagonists or agonist from cytotoxic substances, the assay is multiplexed with cell viability assay.
Tox21 Assay Protocol Summary:
The ERR cells were dispensed at 2,000 cells/5 ul/well in 1536-well white plates using a Multidrop dispenser. After the assay plates were incubated at a 37 C/5% CO2 incubator for 6 hours, 23 nL of compounds dissolved in DMSO, positive and negative controls or DMSO only was transferred to the assay plate by a pin tool. The plates were incubated at 37 C for 17.5 hours. 1 ul/well of CellTiter-Fluor reagent was added into the assay plates using a Flying Reagent Dispenser. After 30-minute incubation at 37 C/5% CO2, the fluorescence intensity in the plates was measured using a ViewLux plate reader.
(qHTS replaces the single test concentration by a dilution series.)
With `Cc1cc(O)c(Cl)cc1C`, the “viability change, negative = cytotoxic” value was 0.0156%. For the molecule `COC(C)(C)CC(C)=O`, the “viability change, negative = cytotoxic” value is 5.9%. `CC(=O)Oc1ccc(C(C)=O)cc1`: the “viability change, negative = cytotoxic” value is 1.26%. The same measure for `CCCCCCC(O)CO` (stereo not given): -0.35%; for `C=CCCCCCCCCOC(C)=O`: -2.31%. The same measure for `CCN1CCN(C(=O)N[C@@H](C(=O)N[C@@H]2C(=O)N3[C@@H]2SC(C)(C)[C@H]3C(=O)O)c2ccccc2)C(=O)C1=O`: 1.08% [at 42.5 µM]. The same measure for `O=C(O)COc1ccc2ccccc2c1`: 3.21%; for `C=CC(=O)OCC[N+](C)(C)C`: 1.01%; for `Clc1ccc2c(c1)Nc1ccccc1S2`: 0.673% [at 42.5 µM]. With `C=C(C)C(=O)OCCOC1CC2CC1C1C=CCC21` (stereo not given), the “viability change, negative = cytotoxic” value was 0.32%. The same measure for `CCCCCCCCCCCCCCBr`: 1.31%; for `Cc1ccc(O)c([N+](=O)[O-])c1`: -1.1%. Under `C[n+]1ccccc1/C=N/O` stands 1.36% [at 42.5 µM]; under `O=S(=O)(O)c1ccc(Cl)cc1`, 1.44%; under `COC(=O)c1cc(Cl)c(NC(C)=O)cc1OC`, 0.817% [at 42.5 µM].

`CC(C)(O)CCCC1=CCC(C=O)CC1` (stereo not given): the “viability change, negative = cytotoxic” value was -1.38%.

On to `Cc1ccc(O)c(C(=O)c2ccccc2)c1`, for which the “viability change, negative = cytotoxic” value is -5.24%.

For `O=C(OOC(=O)c1ccccc1)c1ccccc1`, the “viability change, negative = cytotoxic” value was -7.69% [at 42.5 µM]. Under `O=Cc1ccccc1S(=O)(=O)O` stands 1.95%. Under `Cc1cc(C)c(N)c(Cl)c1` stands 4.21%; under `C[C@]12C=CC(=O)C=C1[C@@H](F)C[C@@H]1[C@@H]2[C@@H](O)C[C@@]2(C)[C@H]1CC[C@]2(O)C(=O)CO`, 6.04% [at 42.5 µM]; under `COc1ccccc1N1CCN(CC(O)COc2cc(OC)c(OC)c(OC)c2)CC1` (stereo not given), -2.85% [at 42.5 µM]. Regarding `NS(=O)(=O)c1cc2c(cc1C(F)(F)F)NCNS2(=O)=O`, the “viability change, negative = cytotoxic” value was 0.386% [at 42.5 µM]. Under `CCCCCCCCCCCCCCCCN(C)C` stands 0.965% [at 8.39 µM]; under `COc1cc(C(=O)NC2CCCNC2)cc(OC)c1OC` (stereo not given), 1.16% [at 42.5 µM]; under `CCCCOCCCC`, 3.76%. Under `COC(=O)c1ccc(C(=O)O)cc1` stands 1.2%; under `CC(O)CCCCn1c(=O)c2c(ncn2C)n(C)c1=O` (stereo not given), 6.19% [at 42.5 µM]; under `CC(C)(C)OC(=O)c1ccccc1C(=O)O`, -5.57%. With `CN(C)CCC[C@@]1(c2ccc(F)cc2)OCc2cc(C#N)ccc21`, the “viability change, negative = cytotoxic” value was -1.01% [at 42.5 µM].

Take `CC(C)(C)C(=O)CC(=O)C(C)(C)C`: the “viability change, negative = cytotoxic” value is 0.796%. The same measure for `CC/C=C\CCOC(=O)c1ccccc1`: 6.74%; for `N#Cc1ccccc1C#N`: 3.16%. The same measure for `COc1cc(NS(=O)(=O)c2ccc(N)cc2)ncn1`: 1.52% [at 42.5 µM]. Consider `CCCCc1ccc(Cl)cc1`, for which the “viability change, negative = cytotoxic” value was 3.14%. The same measure for `C=C(C)C(=O)OCCCC`: 3.08%.

Consider `C=CC(=O)OCCOCCOCC`, for which the “viability change, negative = cytotoxic” value was 0.0134%.

For the molecule `CCc1ccc(CC)cc1`, the “viability change, negative = cytotoxic” value was 0.698%.

Take `COc1cc2nc(N3CCN(C(=O)C4CCCO4)CC3)nc(N)c2cc1OC` (stereo not given): the “viability change, negative = cytotoxic” value is -0.0677% [at 42.5 µM]. The same measure for `CC1(C)S[C@@H]2[C@H](NC(=O)Cc3ccccc3)C(=O)N2[C@H]1C(=O)O` (tested in a mixture with another compound): -13.9% [at 42.5 µM].
